PubChem BioAssay (NCI)
Values joined by “and” are separate entries in the source; they are usually repeats but may differ in a detail not shown here. Equal values may be shown once. About 83,000 compounds went through this panel and 20% of them were active in at least one assay; those are over-represented in the sample as a whole.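 Cells were grown in 96-well plates and exposed to the test compound at a single concentration for 48 hours; results are reported as percent growth, with values below 10 considered active.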 Active and inactive are the calls of the source.

Assays:
Assay in all cases: NCI-60 one-dose screen, 48 h (100 = growth as untreated, 0 = no growth, -100 = all killed)
Conditions in all cases: 10 µM unless noted
[1] = system: HCT-15 colon
[2] = system: HT29 colon
[3] = system: SNB-75 CNS
[4] = system: SNB-19 CNS
[5] = system: U251 CNS
[6] = system: PC-3 prostate
[7] = system: SK-MEL-5 melanoma
[8] = system: UACC-62 melanoma
[9] = system: LOX IMVI melanoma
[10] = system: SK-MEL-28 melanoma

Row | SMILES | growth [1] | growth [2] | growth [3] | growth [4] | growth [5] | growth [6] | growth [7] | growth [8] | growth [9] | growth [10]
1 | COc1cc(-c2nc3occn3c2-c2ccnc(NCCCNS(=O)(=O)c3ccc(O)cc3)n2)ccc1F | 114% (inactive) | 66.4% (inactive) | 97.6% (inactive) | 124% (inactive) | 108% (inactive) | 94.6% (inactive) | 62.8% (inactive) | 21% (inactive) | 55.6% (inactive) | 27.7% (inactive)
2 | O=C(Nc1ncc(Cc2cccc(C(F)(F)F)c2)s1)c1ccc(-n2cnnn2)cc1 | 38.7% (inactive) | 62% (inactive) | 83.4% (inactive) | 59.7% (inactive) | 64.4% (inactive) | 54.1% (inactive) | 37.8% (inactive) | 19.8% (inactive) | 46.6% (inactive) | 52.7% (inactive)
3 | COC(=O)/C=C1/SC(N2N=C(c3cccs3)CC2c2ccc(F)cc2)=NC1=O (stereo not given) | -9.66% (active) | 13.3% (inactive) | 48% (inactive) | 76.4% (inactive) | 22.1% (inactive) | 64.5% (inactive) | 54.1% (inactive) | 56.8% (inactive) | -46.5% (active) | 43.8% (inactive)
4 | COc1cc(/C=N/NC(=O)CCN2c3ccccc3Sc3ccccc32)cc(OC)c1OC | 96.4% (inactive) | 90% (inactive) | 91.6% (inactive) | 90.4% (inactive) | 97.8% (inactive) | 61.4% (inactive) | 76.5% (inactive) | 62.6% (inactive) | 79.5% (inactive) | 97.5% (inactive)
5 | CC/C(=C(/c1ccc(Cl)cc1)c1ccc(OCCN2CCOCC2)cc1)c1ccccc1 | 94.1% (inactive) | 75.6% (inactive) | 105% (inactive) | 98.6% (inactive) | 93.6% (inactive) | 73.1% (inactive) | 108% (inactive) | 88.2% (inactive) | 108% (inactive) | 98.8% (inactive)
6 | CN1CCN(CCCN2c3ccccc3Sc3ccc(Cl)cc32)CC1 | 68.8% (inactive) and 80.8% (inactive) | 25.2% (inactive) and 35.9% (inactive) | 45.2% (inactive) and 57.4% (inactive) | 89.7% (inactive) and 91.4% (inactive) | 54.6% (inactive) and 68% (inactive) | 56.2% (inactive) and 53.6% (inactive) | 17.6% (inactive) and 62.1% (inactive) | 33.1% (inactive) | 54.4% (inactive) and 71.8% (inactive) | -18.1% (active) and 67.7% (inactive)
7 | Cc1ccc(C(=O)c2ccc(CC(=O)N=Nc3c(O)[nH]c4ccc(OC(F)(F)F)cc34)n2C)cc1 | 93.3% (inactive) | 107% (inactive) | 82.1% (inactive) | 94% (inactive) | 97% (inactive) | 98.6% (inactive) | 97.3% (inactive) | 106% (inactive) | 89.8% (inactive) | 99.9% (inactive)
8 | COc1cccc(NC(=O)c2sc3nc(C)c(C(O)c4ccccc4)cc3c2N)c1 (stereo not given) | 14.6% (inactive) | 13.3% (inactive) | 54.2% (inactive) | 27.6% (inactive) | 8.92% (active) | 23.5% (inactive) | -17.2% (active) | 32% (inactive) | 36.1% (inactive) | 64.9% (inactive)
9 | O=C(Nc1ccc2ncsc2c1)c1csc(Nc2ccc3[nH]ncc3c2)n1 | 26% (inactive) | 19.4% (inactive) | 21.6% (inactive) | 41.2% (inactive) | 38.6% (inactive) | 40.6% (inactive) | 9.43% (active) | 22.7% (inactive) | 45% (inactive) | 69.2% (inactive)
10 | CCOc1ccc(C(=O)Cc2ccccc2)cc1 | 98.2% (inactive) and 110% (inactive) | 104% (inactive) and 111% (inactive) | 101% (inactive) and 113% (inactive) | 101% (inactive) and 102% (inactive) | 108% (inactive) and 101% (inactive) | 102% (inactive) and 110% (inactive) | 106% (inactive) and 98.5% (inactive) | 98.2% (inactive) and 106% (inactive) | 102% (inactive) and 106% (inactive) | 115% (inactive) and 109% (inactive)
11 | CC12OC(CC(O)C1O)n1c3ccccc3c3c4c(c5c6ccccc6n2c5c31)C(=O)N(CCN1CCOCC1)C4=O (stereo not given) | 9.81% (active) | 2.31% (active) | -5.19% (active) | 8.99% (active) | 3.67% (active) | 7.32% (active) | -44.5% (active) | -52% (active) | -61.1% (active) | 34.6% (inactive)
12 | Cc1cccc(-c2nnc(SCC(=O)Nc3ncc(Cc4ccccc4)s3)n2N2C(=O)CSC2=S)c1 | 78.5% (inactive) | 81.2% (inactive) | -7.46% (active) | 54.1% (inactive) | 34.6% (inactive) | 57.3% (inactive) | 75.9% (inactive) | 20.1% (inactive) | 23.5% (inactive) | 51.3% (inactive)
13 | COc1ccc(-c2c[nH]c(C(=O)O)c2-c2cc(OC)c(OC)c(OC)c2)cc1 | 31.7% (inactive) | 14.7% (inactive) | -15.5% (active) | 41.3% (inactive) | 49.5% (inactive) | 32.8% (inactive) | 19.2% (inactive) | 37.7% (inactive) | 47.2% (inactive) | 61.7% (inactive)
14 | Cc1ccc(-c2nc3nc(-c4ccc(Cl)cc4)nc(N4CCCNCC4)c3o2)cc1 | -81.5% (active) | -82.4% (active) | -10.4% (active) | -89.7% (active) | -86.9% (active) | -79.8% (active) | 92.8% (inactive) | 95.6% (inactive) | -83.2% (active) | 108% (inactive)
15 | CCCO/N=C/c1ccccn1 | 106% (inactive) and 103% (inactive) | 96.8% (inactive) and 93.4% (inactive) | 85.2% (inactive) and 85.5% (inactive) | 97.8% (inactive) and 105% (inactive) | 103% (inactive) and 101% (inactive) | 117% (inactive) and 96.1% (inactive) | 104% (inactive) and 108% (inactive) | 99.2% (inactive) and 108% (inactive) | 108% (inactive) and 98.5% (inactive) | 107% (inactive) and 99.4% (inactive)
16 | O=C1C(c2c[nH]c3ccccc23)=C(c2coc3cc(Br)ccc23)C(=O)N1O | 97.2% (inactive) | 103% (inactive) | 65.4% (inactive) | 103% (inactive) | 101% (inactive) | 89.6% (inactive) | 97.2% (inactive) | 84.7% (inactive) | 62.2% (inactive) | 111% (inactive)
17 | Nc1nc(N)c2c(n1)NC(c1cccc(Nc3ccnc4cc(C(F)(F)F)ccc34)c1)CC(c1ccc(F)cc1)=N2 (stereo not given) | 21.3% (inactive) | 12.5% (inactive) | 47.1% (inactive) | 61.3% (inactive) | 33.6% (inactive) | 34.4% (inactive) | 30.4% (inactive) | 71.4% (inactive) | 40.5% (inactive) | 79.2% (inactive)
18 | CC1(C)C(N)=Nc2cc(OCCCN3Cc4ccc(OCCc5cn(CC(=O)N6CCC(CCN7CCCC7)CC6)nn5)cc4C3)c(OCC3CC3)cc21 | 97.2% (inactive) | 74.2% (inactive) | 93.8% (inactive) | 104% (inactive) | 97.7% (inactive) | 84.5% (inactive) | 103% (inactive) | 98.6% (inactive) | 100% (inactive) | 108% (inactive)
19 | CN1CCN(CCNC(=O)c2cccc(CN3c4cccc5c4C(=Cc4cccnc43)N(C)C5=O)c2)CC1 | 10.7% (inactive) | 17.7% (inactive) | -11.2% (active) | 42.9% (inactive) | 48.2% (inactive) | 39.6% (inactive) | 12.9% (inactive) | 17.3% (inactive) | 8.25% (active) | 67.8% (inactive)
20 | O=C(Oc1ccc(CO[N+](=O)[O-])cc1)c1ccccc1 | -83% (active) | -60% (active) | -97.9% (active) | -78.8% (active) | -91.2% (active) | -91.7% (active) | -96.1% (active) | -76.3% (active) | -87.4% (active) | -71.9% (active)
21 | O=C(NCc1ccc(Cn2c(=O)sn(-c3ccc(Cl)cc3)c2=O)cc1)OCc1ccc2c(Cl)cc(Cl)c(O)c2n1 | 15.7% (inactive) | 111% (inactive) | 69% (inactive) | 39.1% (inactive) | 36.3% (inactive) | 35.5% (inactive) | 33% (inactive) | 33.4% (inactive) | 31.6% (inactive) | 47% (inactive)
22 | COc1ccc(C(=O)c2ccc(OC)c(OC)c2OC)cc1 | 26.6% (inactive) and 27.2% (inactive) | 4.69% (active) and 12.7% (inactive) | -3.95% (active) | 43.6% (inactive) and 41.7% (inactive) | 31.3% (inactive) and 26.2% (inactive) | 35.5% (inactive) and 32.9% (inactive) | 18.8% (inactive) | 40.8% (inactive) and 50.7% (inactive) | 34.3% (inactive) and 39.8% (inactive) | 45.3% (inactive) and 50.3% (inactive)
23 | O=C(NNc1ccccc1)c1ncc[nH]1 | 34.8% (inactive) | 54.9% (inactive) | 85.2% (inactive) | 96.5% (inactive) | 78.6% (inactive) | 71.9% (inactive) | 85% (inactive) | 10.9% (inactive) | 1.27% (active) | 40.7% (inactive)
24 | CCCCCCCCCCCCC[C@H](O)C[C@H](O)[C@H](C)N | 97.8% [1.25 µM] (inactive) | 103% [1.25 µM] (inactive) | 129% [1.25 µM] (inactive) | 104% [1.25 µM] (inactive) | 85.2% [1.25 µM] (inactive) | 97% [1.25 µM] (inactive) | 97.6% [1.25 µM] (inactive) | 113% [1.25 µM] (inactive) | 90.8% [1.25 µM] (inactive) | 115% [1.25 µM] (inactive)
